PAFAH1B2 FP inh = inhibitors of human PAFAH1B2. P68402. recombinant PAFAH1B2, FP-rhodamine activity probe, fluorescence polarization. inhibition, % at 3.39 µM. 1.2% of 340,000 active. AID 492953;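 active = inhibition above the mean of all tested compounds plus 3 SD, cut at about 24% in these data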;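 also: 0% = enzyme with DMSO and 100% = wells lacking PAFAH1B2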
PAFAH1B3 FP inh = PAFAH1B3 (human) inhibition; recombinant PAFAH1B3, FP-rhodamine probe, fluorescence polarization; inhibition, % at 3.39 µM; 0.28% of 340,000 active;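 active = inhibition above the screen-wide average of all tested compounds plus 3 SD, cut at about 25% in these data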;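 also: 0% = enzyme with DMSO only and 100% = wells lacking PAFAH1B3 protein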
PAFAH2 inh = inhibitors of human PAFAH2; inhibition, % at 3.39 µM; AID 492956; Q99487; 0.99% of 340,000 active; recombinant PAFAH2, FP-rhodamine activity probe, fluorescence polarization;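 active = inhibition above the mean over all tested compounds plus 3 SD, cut at about 30% in these data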;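 also: inhibitors block probe labeling of enzyme so polarization drops; 0% = enzyme with DMSO and 100% = wells lacking PAFAH2 protein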
LYPLA1 inh = blocks human lysophospholipase 1, a PME1 counter-screen; inhibition, % at 5.9 µM; recombinant LYPLA1, FP-Rh probe fluorescence polarization; 0.16% of 320,000 active; AID 2174; O75608;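 active = inhibition above the mean of all tested compounds plus 3 SD, set per campaign, cut at about 14% in these data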;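 also: inhibitors block serine hydrolase probe labeling of LYPLA1 so polarization falls; 0% = enzyme with DMSO and 100% = wells lacking LYPLA1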
LYPLA2 counter = LYPLA2 (human) inhibition in PME1 counter-screen | 0.38% of 320,000 active | inhibition, % at 5.9 µM | O95372 | recombinant LYPLA2, FP-Rh probe fluorescence polarization;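 active = inhibition above the screen-wide mean plus 3 SD, limit set per campaign, cut at about 26% in these data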;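 also: 0% = LYPLA2 with DMSO and 100% = wells lacking LYPLA2 enzyme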
pPAFAH inh = pPAFAH (human) enzyme inhibition | 1.5% of 330,000 active | Q13093 | AID 463082 | inhibition, % at 3.39 µM | recombinant pPAFAH, FP-rhodamine probe fluorescence polarization;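 active = inhibition above the mean inhibition across the screen plus 3 SD, cut at about 25% in these data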;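 also: inhibitors block binding of the rhodamine activity-based probe so polarization drops; 0% = enzyme with DMSO and 100% = wells lacking pPAFAH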
Target sequence (Q13093 whole entry, looked up): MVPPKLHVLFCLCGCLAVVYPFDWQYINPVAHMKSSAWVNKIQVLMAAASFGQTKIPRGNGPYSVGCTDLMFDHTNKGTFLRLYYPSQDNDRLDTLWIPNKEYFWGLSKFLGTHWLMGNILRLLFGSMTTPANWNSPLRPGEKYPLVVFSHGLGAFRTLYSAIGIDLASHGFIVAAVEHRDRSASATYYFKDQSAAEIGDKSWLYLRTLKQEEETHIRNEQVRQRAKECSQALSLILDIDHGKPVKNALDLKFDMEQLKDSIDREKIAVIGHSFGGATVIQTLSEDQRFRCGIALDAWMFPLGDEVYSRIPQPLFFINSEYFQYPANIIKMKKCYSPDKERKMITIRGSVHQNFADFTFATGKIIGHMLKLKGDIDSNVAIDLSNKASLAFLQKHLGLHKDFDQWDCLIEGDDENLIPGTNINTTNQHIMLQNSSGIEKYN
Active calls of the source: *; / = no result given. Most compounds without a hit are left out; they make up all but 2.9% or so of the library.

SMILES | PAFAH1B2 FP inh | PAFAH1B3 FP inh | PAFAH2 inh | LYPLA1 inh | LYPLA2 counter | pPAFAH inh
COc1ccc(S(=O)(=O)N2CCCCCC2)cc1 | 3 | 8 | 4 | -4 | -2 | 5
Cc1ccccc1CNC(=O)C(=O)NCCC1CCCCN1S(=O)(=O)c1ccccc1 (stereo unspecified) | 15 | 6 | 6 | 1 | 3 | 4
Cn1cccc1C(=O)OCC(=O)Nc1cc(C(C)(C)C)nn1-c1ccccc1 | 0 | -1 | 0 | -1 | -6 | 29*
O=S(=O)(NC1C2CC3CC(C2)CC1C3)c1ccccc1 (stereo unspecified) | 26* | 5 | 8 | 0 | -6 | 2
O=C(Cn1nc(-c2ccccc2)oc1=O)OCC(=O)c1ccc(F)c(F)c1 | 2 | 3 | 6 | -1 | 3 | 0
O=C(O)C1=CC(=C(c2ccc(O)c(C(=O)O)c2)c2ccc(O)c(C(=O)O)c2)C=CC1=O | / | / | / | -12 | -8 | 66*
O=C(CN1C(=O)c2ccccc2C1=O)N1CCN(S(=O)(=O)c2ccccc2)CC1 | 4 | 3 | -1 | -3 | 0 | 3
COc1ccc(CNC(=O)CSc2nc3ccc(C)cc3[nH]2)cc1 | 29* | -3 | -8 | 5 | 6 | 10
CCc1nc2ccccc2c(C(=O)Nc2cc(C)ccc2C)c1C | -3 | 4 | 4 | -2 | -3 | 2
C=CCN1CCN(C(=O)CCc2ccccc2)CC1 | 4 | 2 | 8 | -2 | 7 | 0
O=C(NCC1CCCO1)C(=O)N/N=C/c1ccc(OCc2ccccc2Cl)cc1 (stereo unspecified) | 3 | 6 | 5 | 0 | 1 | 30*
N#Cc1c(Nc2ccccc2)c(/C=N/NCCO)c[nH]c1=O | -5 | 0 | 1 | -1 | -1 | 26*
O=c1[nH]c(-c2ccco2)nc2sc3c(c12)CCCC3 | 5 | -5 | 3 | -8 | 2 | 8
CC(C)N=c1scc(-c2cccs2)n1/N=C/c1ccc(O)c(O)c1O | 0 | 5 | 1 | -5 | 0 | 68*
Cc1c(Cc2ccccc2)sc(/N=C/c2c(O)ccc3ccccc23)c1C(N)=O | -21 | -10 | -37 | -17 | -10 | 32*
Cc1cccc(C)c1NC(=O)COC(=O)c1nonc1N | 2 | 8 | 4 | -2 | -3 | -5
COc1ccc(NS(=O)(=O)c2cc(NC(=O)c3nc4nc(C)cc(C)n4n3)ccc2C)cc1 | -1 | 6 | 1 | -2 | -4 | -6
CC(OC(=O)c1ccc(NC(=O)CC#N)cc1)C(=O)Nc1ccc(Oc2ccccc2)cc1 (stereo unspecified) | -19 | -30 | -35 | -27 | -50 | 14
COc1ccccc1NC(=O)CCCN1C(=O)C2CC=CCC2C1=O (stereo unspecified) | 2 | -2 | -2 | 0 | 4 | -1
Cc1ccc(NC(=O)CSc2sc3c(O)cc(=O)[nH]c3c2C#N)c(F)c1 | 7 | 13 | 15 | -17 | -26 | 31*
CC1=CCC(C(=O)O)C(C(=O)Nc2ccc(-c3nc4ccc(C)cc4s3)cc2)C1 (stereo unspecified) | 1 | -4 | -4 | -5 | 0 | 34*
NNC(=O)c1cc(NS(=O)(=O)c2cccs2)cc(NS(=O)(=O)c2cccs2)c1 | 15 | 21 | 17 | / | / | 29*
CC(=O)Nc1ccc(S(=O)(=O)NCCSCc2ccc(Cl)cc2Cl)cc1 | 39* | 7 | -8 | -9 | -14 | 16
O=C(COC(=O)c1cccs1)NCc1ccc2c(c1)OCO2 | 1 | -2 | 10 | -1 | 2 | 9
Cn1cccc1CC(=O)N/N=C\c1c2ccccc2cc2ccccc12 | 5 | 1 | 17 | 2 | 8 | 27*
CCCCNc1c(-c2cccc(-c3ccc(OC)cc3)c2)nc2ccc(C)cn12 | 3 | 2 | -8 | -4 | -6 | 25*
Cc1ccc(S(=O)(=O)Oc2ccc(/C=C3/C(=N)N4C(=NC3=O)SN=C4S(C)(=O)=O)cc2)cc1 | 50* | 3 | -1 | -4 | -3 | 3
CCOC(=O)C1=C(O)CCn2c1nc1ccccc12 | 4 | -6 | -17 | 4 | 4 | 10
CSc1ccccc1NC(=O)Nc1ccc(F)c(Cl)c1 | -1 | 4 | -18 | -7 | 9 | 6
O=C(NCc1ccco1)c1ccccc1NC(=O)C1CC(=O)N(c2ccc(Cl)cc2)C1 (stereo unspecified) | 5 | 7 | -1 | -1 | -4 | 5

High-throughput results deposited in PubChem by The Scripps Research Institute Molecular Screening Center.
